Measured values from PubChem BioAssay (NCI).
The panel holds about 83,000 compounds, 20% with a hit somewhere; the sample as a whole holds those more often.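 Cells were grown in 96-well plates and exposed to the test compound at a single concentration for 48 hours; results are reported as percent growth, with values below 10 considered active.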 The source made the active and inactive calls.

Experiments:
Test in all cases: NCI-60 one-dose screen, 48 h (100 = growth as untreated, 0 = no growth, -100 = all killed)
NCI-H23 lung = settings: 10 µM unless noted
NCI-H460 lung = settings: 10 µM unless noted
DU-145 prostate = settings: 10 µM unless noted
MDA-MB-231 breast = settings: 10 µM unless noted
SF-268 CNS = settings: 10 µM unless noted
SF-539 CNS = settings: 10 µM unless noted
UACC-257 melanoma = settings: 10 µM unless noted
HCT-15 colon = settings: 10 µM
PC-3 prostate = settings: 10 µM unless noted
SK-MEL-5 melanoma = settings: 10 µM unless noted
LOX IMVI melanoma = settings: 10 µM unless noted
SK-MEL-28 melanoma = settings: 10 µM unless noted
SN12C renal = settings: 10 µM unless noted
NCI/ADR-RES ovarian = settings: 10 µM unless noted
SW-620 colon = settings: 10 µM unless noted
MCF7 breast = settings: 10 µM unless noted
HCT-116 colon = settings: 10 µM unless noted
HCC-2998 colon = settings: 10 µM unless noted
KM12 colon = settings: 10 µM unless noted
786-0 renal = settings: 10 µM unless noted

Measured: growth

NC(=O)C(Br)CBr (centres undefined)
inactive: NCI-H23 lung 24.1% | MDA-MB-231 breast 14.3% | SF-539 CNS 39.2% | PC-3 prostate 13.9% | SK-MEL-5 melanoma 55.6% | SN12C renal 22% | NCI/ADR-RES ovarian 15.3% | HCC-2998 colon 38.4% | KM12 colon 71.4%
active: NCI-H460 lung 4.13% | DU-145 prostate -28.2% | SF-268 CNS -23.1% | UACC-257 melanoma -83.5% | HCT-15 colon -7.98% | LOX IMVI melanoma 3.13% | SK-MEL-28 melanoma -28% | SW-620 colon -59.3% | MCF7 breast 2.57% | HCT-116 colon -92.7%

O=S(=O)(F)c1ncnc2nc[nH]c12
inactive: NCI-H23 lung 95.5% | NCI-H460 lung 103% | 786-0 renal 97.6% | MDA-MB-231 breast 93.9% | SF-268 CNS 70% | SF-539 CNS 88.1% | UACC-257 melanoma 105% | HCT-15 colon 98.3% | PC-3 prostate 93.7% | SK-MEL-5 melanoma 96.2% | LOX IMVI melanoma 85.8% | SK-MEL-28 melanoma 97% | SN12C renal 91.8% | NCI/ADR-RES ovarian 93.8% | SW-620 colon 95.4% | MCF7 breast 84.1% | HCT-116 colon 100% | HCC-2998 colon 101% | KM12 colon 81.8%

NC(Cc1ccc2c(c1)OCO2)c1ccc2c(c1)OCO2 (centres undefined)
inactive: NCI-H23 lung 105% | NCI-H460 lung 104% | 786-0 renal 98.5% | DU-145 prostate 116% | MDA-MB-231 breast 107% | SF-268 CNS 103% | SF-539 CNS 114% | UACC-257 melanoma 103% | HCT-15 colon 115% | PC-3 prostate 93.4% | SK-MEL-5 melanoma 103% | LOX IMVI melanoma 99.8% | SK-MEL-28 melanoma 101% | SN12C renal 94% | NCI/ADR-RES ovarian 107% | SW-620 colon 101% | MCF7 breast 89.2% | HCT-116 colon 95.5% | HCC-2998 colon 106% | KM12 colon 109%

CC(C)N=C(NC(C)C)N1CC1
inactive: NCI-H23 lung 113% | NCI-H460 lung 116% | 786-0 renal 116% | DU-145 prostate 122% | MDA-MB-231 breast 96.9% | SF-268 CNS 108% | SF-539 CNS 103% | UACC-257 melanoma 105% | HCT-15 colon 110% | PC-3 prostate 112% | SK-MEL-5 melanoma 113% | LOX IMVI melanoma 116% | SK-MEL-28 melanoma 106% | SN12C renal 111% | NCI/ADR-RES ovarian 113% | SW-620 colon 110% | MCF7 breast 102% | HCT-116 colon 111% | HCC-2998 colon 103% | KM12 colon 110%

OC1(c2ccccc2F)c2ccccc2C2=NCCN21 (centres undefined)
inactive: NCI-H23 lung 86.7% | NCI-H460 lung 118% | 786-0 renal 96.6% | DU-145 prostate 113% | MDA-MB-231 breast 109% | SF-268 CNS 116% | SF-539 CNS 100% | UACC-257 melanoma 111% | HCT-15 colon 108% | PC-3 prostate 95.6% | SK-MEL-5 melanoma 94.6% | LOX IMVI melanoma 96.9% | SK-MEL-28 melanoma 109% | SN12C renal 101% | NCI/ADR-RES ovarian 86.6% | SW-620 colon 96.8% | MCF7 breast 103% | HCT-116 colon 93.3% | HCC-2998 colon 100% | KM12 colon 105%

O=C(N/N=C/c1ccc(N(CCCl)CCCl)cc1)c1cc(=O)[nH]c(=O)[nH]1
inactive: NCI-H23 lung 79.7% | NCI-H460 lung 39% | 786-0 renal 83.2% | DU-145 prostate 91.4% | SF-268 CNS 95.2% | SF-539 CNS 91.3% | UACC-257 melanoma 101% | HCT-15 colon 97.8% | PC-3 prostate 89.2% | SK-MEL-5 melanoma 98.9% | LOX IMVI melanoma 93.4% | SK-MEL-28 melanoma 116% | NCI/ADR-RES ovarian 108% | SW-620 colon 108% | MCF7 breast 74.5% | HCT-116 colon 90.7% | HCC-2998 colon 104% | KM12 colon 111%

NCCc1cc(O)c(O)cc1O
inactive: NCI-H23 lung 100% | NCI-H460 lung 112% | 786-0 renal 99.9% | DU-145 prostate 112% | MDA-MB-231 breast 94.4% | SF-268 CNS 104% | UACC-257 melanoma 102% | HCT-15 colon 97.6% | PC-3 prostate 82.3% | SK-MEL-5 melanoma 98.5% | LOX IMVI melanoma 101% | SK-MEL-28 melanoma 114% | SN12C renal 89.1% | NCI/ADR-RES ovarian 101% | SW-620 colon 109% | MCF7 breast 105% | HCT-116 colon 95.3% | HCC-2998 colon 103% | KM12 colon 96.8%

CCCCCCCC(=O)OCC/C=C/C1OC1C1OC(=O)/C=C\C=C\c2nc(oc2C)/C=C(/C)CCC2OC2C1OC(=O)NC(C)=O (centres undefined)
active: NCI-H23 lung -59.1% | NCI-H460 lung -51.5% | 786-0 renal -53.8% | DU-145 prostate -74.5% | SF-268 CNS 5.33% | SF-539 CNS -34.1% | UACC-257 melanoma 5.16% | HCT-15 colon -5.6% | PC-3 prostate -3.27% | SK-MEL-5 melanoma -93.8% | LOX IMVI melanoma -21.6% | SK-MEL-28 melanoma -15.3% | SN12C renal -99.9% | NCI/ADR-RES ovarian -33.8% | SW-620 colon -65.4% | MCF7 breast -39.3% | HCT-116 colon -24.4% | HCC-2998 colon -92.8% | KM12 colon -74%
